About 410 targets per protein were measured; listed, in parts, are those with the strongest signals and a random draw of the rest.
Tests used:
Assay in all cases: glycan array binding signal (z-score within array); higher = stronger binding
Conditions in all cases: glycan notation: IUPAC condensed, linker removed
[1] = biological target: Fuc(a1-2)Gal(b1-4)GlcNAc(b1-6)GalNAc
Procedure, shortened: (§1)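 Columns mapping to the same glycan were averaged after glycan names were converted to IUPAC-condensed notation. The data come from 3228 arrays in the Consortium for Functional Glycomics database, limited to those with an available protein sequence. Binding is reported as a within-array Z-score averaged across arrays of one protein sequence and across linkers.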

[2] = biological target: Fuc(a1-2)Gal(b1-4)[Fuc(a1-3)]GlcNAc(b1-2)[Fuc(a1-2)Gal(b1-4)[Fuc(a1-3)]GlcNAc(b1-4)]Man(a1-3)[Fuc(a1-2)Gal(b1-4)[Fuc(a1-3)]GlcNAc(b1-2)Man(a1-6)]Man(b1-4)GlcNAc(b1-4)GlcNAc
Procedure, shortened: as §1

[3] = biological target: Fuc(a1-2)[Gal(a1-3)]Gal(b1-4)GlcNAc(b1-3)[Fuc(a1-2)[Gal(a1-3)]Gal(b1-4)GlcNAc(b1-6)]GalNAc
Procedure, shortened: as §1

[4] = biological target: Fuc(a1-2)[Gal(a1-4)]Gal(b1-4)GlcNAc
Procedure, shortened: as §1

[5] = biological target: Fuc(a1-2)[GalNAc(a1-3)]Gal
Procedure, shortened: as §1

[6] = biological target: Fuc(a1-2)[GalNAc(a1-3)]Gal(b1-3)GalNAc(a1-3)[Fuc(a1-2)]Gal(b1-4)GlcNAc
Procedure, shortened: as §1

[7] = biological target: Fuc(a1-2)[GalNAc(a1-3)]Gal(b1-4)GlcNAc(b1-3)Gal(b1-4)GlcNAc
Procedure, shortened: as §1

[8] = biological target: Fuc(a1-2)[GalNAc(a1-4)]Gal(b1-4)GlcNAc
Procedure, shortened: as §1

[9] = biological target: Fuc(a1-2)[GalNAc(b1-3)]Gal
Procedure, shortened: as §1

[10] = biological target: Fuc(a1-3)[Gal(b1-4)]GlcNAc
Procedure, shortened: as §1

[11] = biological target: Fuc(a1-3)[Gal(b1-4)]GlcNAc(b1-3)Gal(b1-3)[Fuc(a1-4)]GlcNAc
Procedure, shortened: as §1

[12] = biological target: Fuc(a1-3)[GalNAc(b1-4)]GlcNAc
Procedure, shortened: as §1

[13] = biological target: Gal(b1-3)GalNAc(b1-3)Gal
Procedure, shortened: as §1

[14] = biological target: Gal(b1-3)[Fuc(a1-4)]GlcNAc
Procedure, shortened: as §1

[15] = biological target: Gal(b1-3)[Fuc(a1-4)]GlcNAc(b1-2)Man
Procedure, shortened: as §1

[16] = biological target: Gal(b1-4)GlcNAc(b1-2)[Gal(b1-4)GlcNAc(b1-6)]Man(a1-6)[GlcNAc(b1-4)][Gal(b1-4)GlcNAc(b1-2)Man(a1-3)]Man(b1-4)GlcNAc(b1-4)GlcNAc
Procedure, shortened: as §1

[17] = biological target: Gal(b1-4)GlcNAc(b1-3)Gal(b1-4)GlcNAc(b1-2)Man(a1-3)[Gal(b1-4)GlcNAc(b1-3)Gal(b1-4)GlcNAc(b1-2)Man(a1-6)]Man(b1-4)GlcNAc(b1-4)GlcNAc
Procedure, shortened: as §1

[18] = biological target: Gal(b1-4)GlcNAc(b1-3)Gal(b1-4)GlcNAc(b1-3)Gal(b1-4)GlcNAc(b1-2)Man(a1-3)[Gal(b1-4)GlcNAc(b1-3)Gal(b1-4)GlcNAc(b1-3)Gal(b1-4)GlcNAc(b1-2)Man(a1-6)]Man(b1-4)GlcNAc(b1-4)GlcNAc
Procedure, shortened: as §1

[19] = biological target: Gal(b1-4)GlcNAc(b1-3)Gal(b1-4)GlcNAc(b1-3)Gal(b1-4)GlcNAc(b1-2)[Gal(b1-4)GlcNAc(b1-3)Gal(b1-4)GlcNAc(b1-3)Gal(b1-4)GlcNAc(b1-6)]Man(a1-6)[Gal(b1-4)GlcNAc(b1-3)Gal(b1-4)GlcNAc(b1-3)Gal(b1-4)GlcNAc(b1-2)Man(a1-3)]Man(b1-4)GlcNAc(b1-4)[Fuc(a1-6)]GlcNAc
Procedure, shortened: as §1

[20] = biological target: Gal(b1-4)GlcNAc(b1-6)GalNAc
Procedure, shortened: as §1

[21] = biological target: Gal3S(b1-4)GlcNAc
Procedure, shortened: as §1

[22] = biological target: GalNAc(b1-3)Gal(a1-4)Gal(b1-4)GlcNAc
Procedure, shortened: as §1

[23] = biological target: GalNAc(b1-4)GlcNAc
Procedure, shortened: as §1

[24] = biological target: GalNAc(b1-4)GlcNAc(b1-3)GalNAc(b1-4)GlcNAc
Procedure, shortened: as §1

[25] = biological target: GalNAc(b1-4)GlcNAc6S
Procedure, shortened: as §1

[26] = biological target: GalNAc3S(b1-4)[Fuc(a1-3)]GlcNAc
Procedure, shortened: as §1

[27] = biological target: GlcA(b1-3)GlcNAc
Procedure, shortened: as §1

[28] = biological target: GlcNAc(a1-4)Gal(b1-4)GlcNAc
Procedure, shortened: as §1

[29] = biological target: GlcNAc(a1-4)Gal(b1-4)GlcNAc(b1-3)Gal(b1-4)[Fuc(a1-3)]GlcNAc(b1-3)Gal(b1-4)[Fuc(a1-3)]GlcNAc
Procedure, shortened: as §1

[30] = biological target: GlcNAc(b1-3)Gal(b1-4)GlcNAc(b1-3)[GlcNAc(b1-3)Gal(b1-4)GlcNAc(b1-3)]GalNAc
Procedure, shortened: as §1

[31] = biological target: GlcNAc(b1-3)[GlcNAc(b1-6)]GalNAc
Procedure, shortened: as §1

[32] = biological target: GlcNAc(b1-6)GalNAc
Procedure, shortened: as §1

[33] = biological target: GlcNAc6S(b1-3)Gal(b1-4)GlcNAc
Procedure, shortened: as §1

[34] = biological target: Neu5Ac(a2-3)Gal(b1-3)GalNAc6S
Procedure, shortened: as §1

[35] = biological target: Neu5Ac(a2-3)Gal(b1-3)GlcNAc(b1-6)GalNAc
Procedure, shortened: as §1

[36] = biological target: Neu5Ac(a2-3)Gal(b1-3)[Neu5Ac(a2-6)]GalNAc
Procedure, shortened: as §1

[37] = biological target: Neu5Ac(a2-3)Gal(b1-4)GlcNAc(b1-6)[Gal(b1-3)]GalNAc
Procedure, shortened: as §1

[38] = biological target: Neu5Ac(a2-3)Gal(b1-4)[Fuc(a1-3)]GlcNAc(b1-2)Man
Procedure, shortened: as §1

[39] = biological target: Neu5Ac(a2-3)Gal(b1-4)[Fuc(a1-3)]GlcNAc(b1-6)[Gal(b1-3)]GalNAc
Procedure, shortened: as §1

[40] = biological target: Neu5Ac(a2-6)Gal(b1-4)GlcNAc(b1-2)Man(a1-6)[Man(a1-3)]Man(b1-4)GlcNAc(b1-4)GlcNAc
Procedure, shortened: as §1

[41] = biological target: Neu5Ac(a2-6)Gal(b1-4)GlcNAc(b1-2)[Neu5Ac(a2-6)Gal(b1-4)GlcNAc(b1-4)]Man(a1-3)[GlcNAc(b1-4)][Neu5Ac(a2-6)Gal(b1-4)GlcNAc(b1-4)Man(a1-6)]Man(b1-4)GlcNAc(b1-4)GlcNAc
Procedure, shortened: as §1

[42] = biological target: Neu5Ac(a2-8)Neu5Ac(a2-3)Gal(b1-4)Glc
Procedure, shortened: as §1

[43] = biological target: Neu5Gc(a2-8)Neu5Gc(a2-6)Gal(b1-4)GlcNAc
Procedure, shortened: as §1

[44] = biological target: Neu5Gc(b2-6)Gal(b1-4)GlcNAc
Procedure, shortened: as §1

B1: DC-ASGPR-short (Homo sapiens) (protein)
chain: MTRTYENFQYLENKVKVQGFKNGPLPLQSLLQRLRSGPCHLLLSLGLGLLLLVIICVVGFQNSKFQRDLVTLRTDFSNFTSNTVAEIQALTSQGSSLEETIASLKAEVEGFKQERQAVHSEMLLRVQQLVQDLKKLTCQVATLNNNASTEGTCCPVNWVEHQDSCYWFSHSGMSWAEAEKYCQLKNAHLVVINSREEQNFVQKYLGSAYTWMGLSDPEGAWKWVDGTDYATGFQNWKPGQPDDWQGHGLGGGEDCAHFHPDGRWNDDVCQRPYHWVCEAGLGQTSQESH
- glycan array binding signal (z-score) [1]: 4.65
- glycan array binding signal (z-score) [2]: -0.192
- glycan array binding signal (z-score) [3]: -0.17
- glycan array binding signal (z-score) [4]: -0.263
- glycan array binding signal (z-score) [5]: 0.967
- glycan array binding signal (z-score) [6]: 1.27
- glycan array binding signal (z-score) [7]: 0.335
- glycan array binding signal (z-score) [8]: 3.1
- glycan array binding signal (z-score) [9]: 4.03
- glycan array binding signal (z-score) [10]: -0.28
- glycan array binding signal (z-score) [11]: -0.284
- glycan array binding signal (z-score) [12]: 3.04
- glycan array binding signal (z-score) [13]: -0.217
- glycan array binding signal (z-score) [14]: -0.264
- glycan array binding signal (z-score) [15]: -0.106
- glycan array binding signal (z-score) [16]: -0.282
- glycan array binding signal (z-score) [17]: -0.244
- glycan array binding signal (z-score) [18]: -0.221
- glycan array binding signal (z-score) [19]: -0.198
- glycan array binding signal (z-score) [20]: 3.52
- glycan array binding signal (z-score) [21]: -0.271
- glycan array binding signal (z-score) [22]: 6.36
- glycan array binding signal (z-score) [23]: 4.38
- glycan array binding signal (z-score) [24]: 4.52
- glycan array binding signal (z-score) [25]: 4.1
- glycan array binding signal (z-score) [26]: -0.256
- glycan array binding signal (z-score) [27]: -0.28
- glycan array binding signal (z-score) [28]: -0.273
- glycan array binding signal (z-score) [29]: -0.266
- glycan array binding signal (z-score) [30]: -0.295
- glycan array binding signal (z-score) [31]: -0.234
- glycan array binding signal (z-score) [32]: 4.64
- glycan array binding signal (z-score) [33]: -0.27
- glycan array binding signal (z-score) [34]: -0.279
- glycan array binding signal (z-score) [35]: 5.92
- glycan array binding signal (z-score) [36]: -0.224
- glycan array binding signal (z-score) [37]: -0.283
- glycan array binding signal (z-score) [38]: -0.238
- glycan array binding signal (z-score) [39]: -0.285
- glycan array binding signal (z-score) [40]: -0.288
- glycan array binding signal (z-score) [41]: -0.34
- glycan array binding signal (z-score) [42]: -0.277
- glycan array binding signal (z-score) [43]: -0.279
- glycan array binding signal (z-score) [44]: -0.278
